Some test systems named below: DU-145 prostate; K-562 leukemia; MALME-3M melanoma; MDA-MB-231 breast; RXF 393 renal; SF-268 CNS; SF-539 CNS; UACC-257 melanoma; M14 melanoma; HCT-15 colon; HT29 colon; SNB-75 CNS; SNB-19 CNS; U251 CNS; PC-3 prostate; UACC-62 melanoma; LOX IMVI melanoma; SK-MEL-28 melanoma; SK-MEL-5 melanoma.
What all share (test): NCI-60 one-dose screen, 48 h (100 = growth as untreated, 0 = no growth, -100 = all killed)
Conditions in all cases: 10 µM unless noted

The record followed here is PubChem BioAssay (NCI).

The panel holds about 83,000 compounds, 20% with a hit somewhere; the sample as a whole holds those more often.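 The endpoint reported here, percent growth, reads 100 for growth as untreated, 0 for no net growth and -100 for all cells dead.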 A number with no mark means an inactive call. Active and inactive are the calls of the source. The calls were made as follows: active = growth percent below 10; inactive = the rest.

With `CCCCCCCCCCCCCC[N+](C)(C)CCCCCCCCCCCCCC`, the growth in the test on DU-145 prostate is 97.9%; with K-562 leukemia, 30.5%; in the test on MALME-3M melanoma it was 50.1%; in the test with MDA-MB-231 breast it was 78.9%; in the test with RXF 393 renal it was 2.29% (active); in the test with SF-268 CNS, 70.8%. The growth in the test on SF-539 CNS is 77.2%; in the test on UACC-257 melanoma, 82.5%; in the test with M14 melanoma, 75.4%; in the test on HCT-15 colon, 75.1%; in the test on HT29 colon it was 30.5%; with SNB-75 CNS, 62.9%. Moreover, the growth in the test on SNB-19 CNS was 70.4%; in the test on U251 CNS it was 44.7%; in the test with PC-3 prostate it was 12.6%; in the test on UACC-62 melanoma, 42.6%; in the test with LOX IMVI melanoma, 51.8%; in the test on SK-MEL-28 melanoma, 89.3%.

As to `O=C(Oc1c(Cl)c(Cl)c(Cl)c(Cl)c1Cl)C1CCCN1C(=O)OCc1ccccc1` (configuration not stated), the growth with DU-145 prostate is 60.9%; in the test on K-562 leukemia, 17.3%; in the test with MALME-3M melanoma it was 72.3%; with MDA-MB-231 breast it was 69.1%; with RXF 393 renal, 92.2%; with SF-268 CNS, 42.2%. Also, the growth is 50.5% in the test on SF-539 CNS; 82.1% in the test with UACC-257 melanoma; 78.9% in the test on M14 melanoma; 15.4% with HCT-15 colon; 89.1% with HT29 colon; 36.4% with SNB-75 CNS. Also, the growth is 26.2% with SNB-19 CNS; 18.3% in the test on U251 CNS; 10.7% in the test on PC-3 prostate; 75.2% in the test on UACC-62 melanoma; 64.8% in the test on LOX IMVI melanoma; 99% with SK-MEL-28 melanoma.

For the compound `COc1c(B(O)O)cccc1-c1nc2c(F)cc3n[nH]c(C)c3c2c2c1CCCC2`, the growth with DU-145 prostate is 15%; with K-562 leukemia it was 17.8%; in the test with MALME-3M melanoma, 55.9%; with MDA-MB-231 breast it was 25.5%; with RXF 393 renal it was -19.3% (active); in the test with SF-268 CNS, 17.5%. For the same compound, the growth in the test with SF-539 CNS is 4.1% (active); with UACC-257 melanoma, 18.8%; in the test on M14 melanoma, 41.1%; in the test on HCT-15 colon it was 18.3%; in the test with HT29 colon, 17%; in the test with SNB-75 CNS, -21.6% (active). Moreover, the growth is 18.1% in the test on SNB-19 CNS; 13.6% in the test with U251 CNS; 27.3% with PC-3 prostate; 3.54% (active) in the test with UACC-62 melanoma; 11.8% with LOX IMVI melanoma; 25% in the test with SK-MEL-28 melanoma.

Regarding `COc1ccc(-c2nc(-c3cc(OC)cc(OC)c3)[nH]c2-c2ccc(OC)cc2)cc1`, the growth is 78.5% with DU-145 prostate; 16.3% with K-562 leukemia; 70.9% with MALME-3M melanoma; 58.7% with MDA-MB-231 breast; 54.5% with RXF 393 renal; 88.6% with SF-268 CNS. Also, the growth in the test with SF-539 CNS was 80.5%; in the test with UACC-257 melanoma it was 62.9%; in the test with M14 melanoma, 49.7%; in the test on HCT-15 colon it was 45.3%; with HT29 colon, 17.3%; in the test on SNB-75 CNS, 86.1%. Moreover, the growth is 61.2% with SNB-19 CNS; 45.6% in the test with U251 CNS; 27.5% in the test on PC-3 prostate; 14.9% in the test on SK-MEL-5 melanoma; 37% in the test with UACC-62 melanoma; 61.3% in the test on LOX IMVI melanoma. Also, the growth in the test with SK-MEL-28 melanoma is 67.4%.

On to `Cc1cc(-c2nnc(/C=C/c3ccc4c(c3)OCO4)o2)n[nH]1`, for which the growth with DU-145 prostate is 83.4%; with K-562 leukemia, 23.5%; with MALME-3M melanoma, 49.4%; with MDA-MB-231 breast, 54.4%; in the test on RXF 393 renal it was 85.5%; in the test with SF-268 CNS it was 74.9%. Also, the growth in the test with SF-539 CNS was 46.3%; in the test on UACC-257 melanoma it was 78.1%; in the test with M14 melanoma, 46.3%; in the test with HCT-15 colon, 44.3%; with HT29 colon, 23%; in the test with SNB-75 CNS it was 51.3%. Besides, the growth with SNB-19 CNS was 86.8%; with U251 CNS, 85.1%; in the test on PC-3 prostate, 74.3%; with SK-MEL-5 melanoma, 70.9%; in the test on UACC-62 melanoma, 69.5%; in the test with LOX IMVI melanoma it was 52.5%. In addition, in the test on SK-MEL-28 melanoma, the growth is 71.5%.

In the case of `O=NN(CC(=O)NNc1ccccc1)CC(=O)NNc1ccccc1`, the growth was 68.7% with DU-145 prostate; 11.8% in the test with K-562 leukemia; 102% in the test on MALME-3M melanoma; 58.7% with MDA-MB-231 breast; 84.9% in the test with RXF 393 renal; 59.7% in the test with SF-268 CNS. Also, the growth with SF-539 CNS was 72%; in the test with UACC-257 melanoma, 95.4%; in the test with M14 melanoma, 33.1%; in the test with HCT-15 colon, 33.7%; in the test on HT29 colon, 69.2%; with SNB-75 CNS, 90.8%. For the same compound, the growth was 96.2% in the test with SNB-19 CNS; 78.8% in the test on U251 CNS; 58.8% in the test with PC-3 prostate; 3.99% (active) with UACC-62 melanoma; 7.04% (active) in the test on LOX IMVI melanoma; 95.5% in the test with SK-MEL-28 melanoma.

Regarding `CCN(CC)Cc1cc(Nc2ccnc3cc(Cl)ccc23)cc(-c2ccc(Cl)cc2)c1O`, the growth in the test on DU-145 prostate was 26.1%; in the test on K-562 leukemia, 18.8%; in the test on MALME-3M melanoma it was 10% (active); in the test on MDA-MB-231 breast it was 48.7%; with RXF 393 renal, 46.4%; in the test on SF-268 CNS it was 8.65% (active). Moreover, the growth is -25.6% (active) in the test on SF-539 CNS; 10.5% with UACC-257 melanoma; 10.2% in the test on M14 melanoma; 25.2% with HCT-15 colon; 22.7% with HT29 colon; -35.9% (active) with SNB-75 CNS. The growth was 32.8% in the test on SNB-19 CNS; 0.662% (active) in the test with U251 CNS; 25.2% in the test on PC-3 prostate; 60.8% with UACC-62 melanoma; 0.179% (active) in the test on LOX IMVI melanoma; 46% in the test with SK-MEL-28 melanoma.

As to `COc1ccc(C2C=C(c3ccc(Cl)cc3)N=C3SC=CN32)cc1` (configuration not stated), the growth in the test with DU-145 prostate was 129%; in the test with K-562 leukemia, 104%; in the test with MALME-3M melanoma it was 108%; with MDA-MB-231 breast, 112%; in the test with RXF 393 renal, 122%; with SF-268 CNS, 119%. The growth was 104% in the test with SF-539 CNS; 108% in the test on UACC-257 melanoma; 109% in the test on M14 melanoma; 110% in the test with HCT-15 colon; 106% in the test on HT29 colon; 86.7% in the test with SNB-75 CNS. Besides, the growth in the test on SNB-19 CNS is 115%; in the test with U251 CNS, 105%; in the test with PC-3 prostate, 86.7%; in the test on SK-MEL-5 melanoma it was 111%; with UACC-62 melanoma, 116%; in the test with LOX IMVI melanoma, 99.6%. In addition, in the test with SK-MEL-28 melanoma, the growth is 97.6%.
